Compounds with a hit are over-represented: about 4.3% of the library has one in this group of screens.
TRPM1 prom inh: inhibitors of MITF-driven TRPM1 promoter in melanoma cells; SK-MEL-5 TRPM1 promoter luciferase, 24 h; inhibition, % at 12.5 µM; 330,000 tested, 0.83% active; AID 488899;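 active = mean inhibition across replicates of 60% or more, whatever share of single replicates reaches that level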
CF NFkB inh: cystic fibrosis NF-kB activation inhibition | 360,000 tested, 0.86% active | inhibition, % at 5 µM | KKLEB NF-kB-GFP reporter, PAF-induced, GFP fluorescence overnight | AID 588850;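 active = at least 50% inhibition at 5 µM, scaled per plate between neutral and stimulator controls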;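 also: PAF is a Pseudomonas aeruginosa culture filtrate used as stimulus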
CHOP inh: blocks CHOP induction under ER stress; 220,000 tested, 3.8% active; AID 2732; CHO-K1 CHOP-promoter luciferase, tunicamycin-induced, 15-18 h; inhibition, % at 10 µM;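 active = compounds that reduced the stress-induced luciferase reporter signal by more than about 70% of percent inhibition, limit read from the data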
KKLEB tox: counter-screen for CF NF-kB inhibitors: cytotoxicity | activity change (cytotoxicity), % at 5 µM | KKLEB CF airway cells viability, ATPlite luminescence, overnight; hits give low values; cells stimulated with P. aeruginosa culture filtrate | 360,000 tested, 0.36% active;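 active = corrected activity change at or below -50% at 5 µM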
HIF-2a block: HIF-2a inhibition | 786-0 RCC cells HIF-2a reporter, luciferase luminescence, overnight | inhibition, % at 18.8 µM | 360,000 tested, 0.72% active;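 active = inhibition of the luminescence signal of 40% or more relative to plate controls, in a single-dose primary screen at 18.75 µM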
Peg3 prom inh-1: inhibitors of Peg3 promoter; 360,000 tested, 1.7% active; HeLa PEG-Prom luciferase reporter, luminescence, overnight; inhibition, % at 20 µM;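 active = inhibition of at least 50% at 20 µM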
Peg3 prom inh-2: Peg3 promoter inhibition confirmation. shares compounds with Peg3 prom inh-1. HeLa PEG-Prom luciferase reporter, luminescence, overnight. inhibition, % at 20 µM. 1,300 tested, 84% active;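 active = at 20 µM dose, 40% or more inhibition averaged across four replicates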
Numbers stand for hits; n = inactive; x = no result shown.

SMILES | TRPM1 prom inh | CF NFkB inh | CHOP inh | KKLEB tox | HIF-2a block | Peg3 prom inh-1 | Peg3 prom inh-2
CN(C)CCc1cc2c(c3c1ccc1ccccc13)OCO2 | n | n | x | n | n | 93 | 93
NC1=NC(c2ccc(Cl)cc2)C(C(=O)c2ccccc2)N1 (stereo not given) | n | n | n | n | n | n | x
CCCNc1nc2ccccc2n2c(C)nnc12 | n | n | x | n | n | n | x
Cc1ccc(C(=O)OCC(=O)Nc2ccccc2)cc1NC(=O)c1ccco1 | n | n | n | n | n | n | x
CCC(C)(C)NC(=O)c1ccc(Sc2nncn2C)c([N+](=O)[O-])c1 | n | n | n | n | n | n | x
CC(C)CC1C(=O)N(Cc2cn(CCC3OCCO3)nn2)CCS(=O)(=O)N1Cc1ccc(-c2ccc(F)cc2)cc1 (stereo not given) | x | n | x | n | n | 50.2 | 55.3
Cc1[nH]c2ccccc2c1C(=O)/C=C/c1ccccc1 | n | n | n | n | n | n | x
COC(=O)c1cccc(NC(=S)N2CCN(c3ccccc3F)CC2)c1 | n | n | n | n | n | n | x
O=S(=O)(CC(CN1CCCCC1)N1CCCCC1)c1ccccc1 (stereo not given) | n | n | n | n | n | 67.3 | 88.1
CCOC(=O)C1=C(C)N=c2s/c(=C\c3ccc(OCC(=O)O)cc3)c(=O)n2C1c1ccccc1OC (stereo not given) | n | n | x | n | n | n | x
CCc1cc(CNC(=O)CC2C(=O)NCCN2Cc2cccc(OC)c2)on1 (stereo not given) | n | n | n | n | n | n | x
CC(=O)c1ccc(Nc2cc(C)nc3ccc(C)cc23)cc1 | n | n | n | n | n | 82 | 87
COc1ccc(NC(=O)c2cc(-c3ccccn3)nc3ccccc23)cc1S(=O)(=O)N(C)C | n | n | x | n | n | 61 | 54
CCCCOc1ccc(S(=O)(=O)N2CCN(C)CC2)cc1 | n | n | x | n | n | n | x
CN(CC(=O)Nc1ccc(Cl)c(C(F)(F)F)c1)C(=O)Cn1cc([N+](=O)[O-])ccc1=O | n | n | x | n | n | n | x
CN(C)CCNC(=O)/C(=C/c1ccc(-c2ccc(Cl)cc2)o1)NC(=O)c1ccccc1 | 66.0 | n | n | n | n | 100.1 | 97.3
CCCCN(C)C(=O)c1ccc(Nc2nc(C(N)CCc3ccccc3)cs2)nc1 (stereo not given) | x | n | x | n | n | 60.7 | 82.9
COc1cc(OC)cc(-c2c(-c3cccs3)c3cc(-c4ccc(N(C)C)nc4)ccc3n2C)c1 | n | n | x | n | n | 52 | n
O=C(O)COc1ccc(NC(=O)C(c2ccccc2)c2ccccc2)cc1 | n | n | x | n | n | n | x
CCCc1ccc(OC(=O)c2cccs2)cc1 | n | n | n | n | n | n | x
Cc1cc(OCC(=O)N[C@@H](CSCc2ccccc2)C(=O)O)c2c(C)c(C)c(=O)oc2c1 | n | n | x | n | n | n | x
CCC(C)NCCOCCOc1ccc(Cl)c2ccccc12 (stereo not given) | n | n | n | n | n | 102.0 | 98.4
O=C(NCc1ccco1)c1cccc2ccccc12 | n | n | n | n | n | n | x
OCCN1CCN(C2CCC(c3ccc(F)cc3)c3ccc(F)cc32)CC1 (stereo not given) | n | n | x | n | n | 56 | 73
COc1ccc(Cn2cc(CN3CC(N4CC=CC4)CS3(=O)=O)nn2)cc1 (stereo not given) | x | x | x | x | n | x | x
SMILES | TRPM1 prom inh | CF NFkB inh | CHOP inh | KKLEB tox | HIF-2a block | Peg3 prom inh-1 | Peg3 prom inh-2
Cc1ccc(NC(=O)c2nc[nH]c2C(=O)NCCCCNC(=O)c2[nH]cnc2C(=O)Nc2ccc(C)cc2)cc1 | n | 86 | x | -83 | n | 74 | 43
O=C(CSc1ncccn1)Nc1ccc2c(c1)CCC2 | n | n | n | n | n | n | x
Cc1ccc(S(=O)(=O)NC(=O)C2(C)CCN2C(=O)C2CC2)cc1 (stereo not given) | x | n | x | n | n | n | x
O=C(N/N=C/c1c(O)ccc2ccccc12)c1ccc(CO)nc1 | n | n | x | n | n | 54.8 | 69.9
Cc1ccc(C(=O)N2CCN(c3ccc([N+](=O)[O-])c(NCc4cccnc4)c3)CC2)cc1 | n | n | n | n | n | 56.1 | 48.1
N.N.O=C(O)C1(C(=O)O)CCC1.[Pt+2] | x | x | n | x | x | x | x
CCCCCCCCCC[N+](C)(C)CC/C=C1/c2ccccc2Sc2ccc(Cl)cc21 | n | n | x | n | 49.1 | 107.5 | 99.5
CCC(C)NC(=O)c1c(N)n(/N=C/c2cccnc2)c2nc3ccccc3nc12 (stereo not given) | n | n | n | n | n | 50 | n
Cc1ccc(C(=O)CN2CCN(c3ccccn3)CC2)c(C)c1 | n | n | x | n | n | n | x
COc1cccc(-c2sc3ccc(OC)cc3c2-c2ccc(OCCN(C)C)cc2)c1 | n | n | x | n | n | 100 | 71
COC(=O)C1=C(C(=O)OC)C(C(=O)OC)C(C(=O)OC)C(C(=O)OC)(C(=O)OC)C(C(=O)OC)=C1C(=O)OC (stereo not given) | n | n | x | n | n | 107.1 | 98.5
CN[C@H]1C[C@H]2c3[nH]c4ccc(-c5cccc(C)c5)cc4c3CCN2C[C@H]1[C@H](C)O | x | n | x | n | n | 90 | 98
Cc1ccc(C(=O)N(CCCN(C)C)c2nc3ccc(Cl)cc3s2)cc1C | n | n | n | n | n | 56 | 93
O=C(Cc1ccc(S(=O)(=O)N2CCOCC2)s1)OCc1ccc(Cl)cc1 | n | n | x | n | n | n | x
O=C(c1ccccc1)N(C(=O)c1ccccc1)c1ncnc2c1C(c1ccccc1)c1c(ccc3ccccc13)O2 (stereo not given) | n | 56 | x | n | n | 78 | 77
CC1(C)Oc2cc3oc(-c4cc(O)cc(O)c4)cc3cc2CC1O (stereo not given) | n | n | x | n | n | 59 | 65
COc1ccc(-c2oc(NC(=O)CSc3ncn[nH]3)c(C#N)c2-c2ccc(OC)cc2)cc1 | n | n | n | n | n | n | x
CCOC(=O)C(CC(=O)Nc1nc(C(C)=O)c(C)s1)C(C)c1ccccc1 (stereo not given) | n | n | x | n | n | n | x
CN(C)CC1CCC/C(=C\c2ccc(OC(=O)c3ccc(Cl)cc3)cc2)C1=O (stereo not given) | 91.5 | n | x | n | n | 105.2 | 100.1
COc1cc(OC)c(OC)cc1CCC(C)NCCC(c1ccccc1)c1ccccc1 (stereo not given) | n | n | x | n | n | 96.7 | 88.1
O=C(Nc1cccc(F)c1)c1c(O)c2ccccc2[nH]c1=O | n | n | x | n | n | n | x
CN[C@H]1C[C@H]2c3[nH]c4ccc(-c5ccc(OC)cc5)cc4c3CCN2C(=O)[C@H]1[C@H](C)O | x | n | x | n | n | 101 | 98

Screens as filed in PubChem.
